Assay [1] in a line: compounds binding Alexa647 anti-His antibody – biochemical, small-molecule microarray, 635 nm fluorescence, artefact control for SMM control protein annotation, primary screen (AID 1128).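 Note: score merges feature fluorescence with signal-to-noise for each printed compound spot.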 To be noted: higher = more signal.
Assay [2] has as its system Human papillomavirus type 1a E7 protein (residues 1-88). Kind of assay: HPV1a E7 small-molecule binders, primary screen, biochemical, small-molecule microarray, residues 1-88, 635 nm (AID 1129). To be noted: small-molecule microarray binding, fluorescence 635 nm; higher = more signal.
The target in assay [3] is Focal adhesion kinase 1 (Homo sapiens) (UniProt Q05397). Kind of assay: PTK2 protein binding on printed compound slides – biochemical, small-molecule microarray, 635/667 nm fluorescence, BSA, DTT, primary screen (AID 1130).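 Note: composite of spot emission at 667 nm and signal to noise over triplicate slides.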 The settings on record: 635 nm fluorescence, higher = more signal.
Focal adhesion kinase 1 (Homo sapiens), sequence (Q05397 whole entry, looked up): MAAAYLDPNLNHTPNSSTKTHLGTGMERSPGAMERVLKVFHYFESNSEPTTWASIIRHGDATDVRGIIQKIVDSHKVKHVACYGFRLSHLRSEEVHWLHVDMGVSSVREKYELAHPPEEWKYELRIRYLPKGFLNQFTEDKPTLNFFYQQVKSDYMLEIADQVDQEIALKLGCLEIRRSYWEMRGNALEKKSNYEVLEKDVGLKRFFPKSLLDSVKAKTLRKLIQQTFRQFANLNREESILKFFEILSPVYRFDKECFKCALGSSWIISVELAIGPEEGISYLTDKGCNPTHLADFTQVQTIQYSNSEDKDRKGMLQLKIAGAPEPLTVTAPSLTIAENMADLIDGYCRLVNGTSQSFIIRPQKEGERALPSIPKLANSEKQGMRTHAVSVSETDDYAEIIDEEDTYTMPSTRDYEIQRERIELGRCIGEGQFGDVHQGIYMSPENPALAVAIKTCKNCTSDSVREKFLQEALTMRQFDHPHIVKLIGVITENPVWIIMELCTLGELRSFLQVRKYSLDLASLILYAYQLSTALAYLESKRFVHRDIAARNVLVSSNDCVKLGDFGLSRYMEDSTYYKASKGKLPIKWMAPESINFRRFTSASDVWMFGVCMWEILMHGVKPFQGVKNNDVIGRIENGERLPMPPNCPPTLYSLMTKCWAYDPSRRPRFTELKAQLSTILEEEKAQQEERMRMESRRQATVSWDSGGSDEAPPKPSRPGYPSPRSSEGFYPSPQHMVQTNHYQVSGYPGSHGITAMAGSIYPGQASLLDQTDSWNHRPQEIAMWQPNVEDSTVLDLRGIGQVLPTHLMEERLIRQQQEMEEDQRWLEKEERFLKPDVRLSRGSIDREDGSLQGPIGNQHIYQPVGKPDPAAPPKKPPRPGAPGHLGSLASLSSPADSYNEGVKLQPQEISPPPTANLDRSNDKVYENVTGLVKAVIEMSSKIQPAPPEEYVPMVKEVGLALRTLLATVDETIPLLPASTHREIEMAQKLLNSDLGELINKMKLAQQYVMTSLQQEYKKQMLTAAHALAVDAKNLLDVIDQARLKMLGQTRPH
For assay [4], the system named is Fibrinogen (Alexa647-labelled). Kind of assay: Alexa647-fibrinogen binding to printed small molecules – biochemical, small-molecule microarray, 635/667 nm fluorescence, artefact control for SMM control-protein annotation, profiling panel (AID 1131).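 Note: z-score merges 667 nm fluorescence with per-spot signal-to-noise over triplicate slides.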 The settings on record: fibrinogen-A647 binding fluorescence, higher = more signal.
Assay [5] deals with Follistatin (Homo sapiens) (UniProt P19883). Kind of assay: FST protein binding to printed compounds – biochemical, small-molecule microarray, 635/667 nm fluorescence, primary screen (AID 1132). The settings on record: 635 nm fluorescence, higher = more signal.
Follistatin (Homo sapiens), sequence (P19883 whole entry, looked up): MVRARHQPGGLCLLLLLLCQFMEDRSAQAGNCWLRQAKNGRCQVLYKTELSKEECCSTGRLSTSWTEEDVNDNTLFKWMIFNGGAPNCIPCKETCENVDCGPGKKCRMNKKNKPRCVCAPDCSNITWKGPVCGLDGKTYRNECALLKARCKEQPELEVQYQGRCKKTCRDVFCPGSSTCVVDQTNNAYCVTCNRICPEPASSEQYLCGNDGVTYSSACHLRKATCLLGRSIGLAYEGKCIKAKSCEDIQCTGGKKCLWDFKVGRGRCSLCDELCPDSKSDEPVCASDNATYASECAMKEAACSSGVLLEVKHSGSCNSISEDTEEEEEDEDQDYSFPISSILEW
The target of assay [6] is Fibroblast growth factor 2 (Homo sapiens) (UniProt P09038). Kind of assay: basic fibroblast growth factor binding to printed compounds – biochemical, small-molecule microarray, 635/667 nm fluorescence, primary screen (AID 1133). To be noted: FGF2, fluorescence 635/667, higher = more signal.
Fibroblast growth factor 2 (Homo sapiens), sequence (P09038 whole entry, looked up): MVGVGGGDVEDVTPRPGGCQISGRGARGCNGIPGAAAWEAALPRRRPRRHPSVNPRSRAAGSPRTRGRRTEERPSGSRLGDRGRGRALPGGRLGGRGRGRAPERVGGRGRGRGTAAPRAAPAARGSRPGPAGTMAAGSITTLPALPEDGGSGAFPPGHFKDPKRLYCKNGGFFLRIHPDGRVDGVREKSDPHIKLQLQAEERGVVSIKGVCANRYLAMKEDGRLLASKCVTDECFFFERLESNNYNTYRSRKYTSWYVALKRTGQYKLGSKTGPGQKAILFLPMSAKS
Assay [7] is described as follows: JC-1 mitochondrial potential readout, lung cancer cells – cell-based, A549, JC-1 fluorescence, basal, 24 h, 100 nL, profiling panel (AID 1138).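 Note: A549 lung adenocarcinoma cells under basal conditions with no added stimulus; test concentration not given here.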 To be noted: higher = more signal.
Assay [8] has as its system Lefty1. The assay is described as follows: Lefty1 protein binding to printed compounds – biochemical, small-molecule microarray, 635/667 nm fluorescence, primary screen (AID 1139). The settings on record: fluorescence 635/667, higher = more signal.
Assay [9] concerns wheat germ agglutinin (Triticum aestivum), Alexa647-labelled. Kind of assay: Alexa647-WGA lectin binding to printed small molecules – biochemical, small-molecule microarray, 635/667 nm fluorescence, artefact control for SMM control-protein annotation, profiling panel (AID 1140).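 Note: score merges 667 nm feature emission with signal to noise over triplicate slides.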 The settings on record: WGA-A647 binding, 635 nm fluorescence, higher = more signal.
Assay [10] addresses Luciferin 4-monooxygenase (Photinus pyralis) (UniProt P08659). Kind of assay: inhibition of purified Photinus pyralis luciferase – biochemical, luminescence, purified enzyme, 2006 set, primary screen (AID 1141).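 Note: cell-free assay with purified firefly luciferase at 100 ng per well in PBS; test concentration not given here.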 The settings on record: purified firefly luciferase, SteadyGlo luminescence, 30 min; higher = more signal, called active from +8 up or from −8 down.
Assay [11] deals with Wnt5a (protein binding on small-molecule microarray). Kind of assay: small molecules binding Wnt5a protein – biophysical, small-molecule microarray, 635/667 nm fluorescence, primary screen (AID 1142).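 Note: fluorescence read at 667 nm with signal to noise per printed feature.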 To be noted: 635 nm fluorescence, higher = more signal.
The nature of assay [12]: ATP-based viability of Huh7 replicon cells – cell-based, CellTiter-Glo luminescence, basal, 48 h, cytotoxicity control for HCV replication inhibitor project, primary screen (AID 1143).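 Note: Huh7 hepatoma cells carrying a hepatitis C replication reporter with no stimulus; test concentration not given here.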 To be noted: higher = more signal, called active from +8 up or from −8 down. (In general: Replicon systems follow genome replication, usually without infectious particles.)
Assay [13] in a line: Pseudomonas biofilm growth suppression – PAO1 strain, BacTiter-Glo luminescence, LB-PBS, primary screen (AID 1144). To be noted: P. aeruginosa PAO1 biofilm, 12 h, higher = more signal.
Assay [14] in a line: basal CRE-LacZ reporter activity in PC12 – cell-based, unstimulated, primary screen (AID 1145). The settings on record: no forskolin, luminescence, 4.5 h, higher = more signal, called active from +8 up or from −8 down.
Assay [15] can be described thus: forskolin-driven CRE-LacZ activity in PC12 – cell-based, CRE-LacZ reporter, forskolin-stimulated, primary screen (AID 1146).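 Note: PC12 cells with 6xCRE LacZ reporter stimulated by forskolin 10 µM; beta-galactosidase reporter signal reflecting CREB driven transcription.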 To be noted: luminescence, 4.5 h, higher = more signal, called active from +8 up or from −8 down.
The target of assay [16] is Streptavidin (Streptomyces avidinii) (UniProt P22629). Kind of assay: compounds binding control protein streptavidin – biophysical, small-molecule microarray, 635/667 nm fluorescence, artefact control for SMM compound annotation, primary screen (AID 1147).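 Note: signal reflects streptavidin binding to arrayed compounds as a control protein.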 The settings on record: higher = more signal.
Streptavidin (Streptomyces avidinii), sequence (P22629 whole entry, looked up): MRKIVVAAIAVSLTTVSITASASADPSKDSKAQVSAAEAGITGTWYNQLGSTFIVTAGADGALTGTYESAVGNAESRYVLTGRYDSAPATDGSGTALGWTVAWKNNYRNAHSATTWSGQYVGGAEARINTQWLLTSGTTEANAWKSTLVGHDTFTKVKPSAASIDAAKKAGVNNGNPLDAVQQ
Assay [17] can be described thus: probe aInhba binding on compound microarray – biochemical, small-molecule microarray, 635/667 nm fluorescence, primary screen (AID 1148).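 Note: score merges 667nm spot fluorescence with signal-to-noise for antibody binding to printed compounds.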 The settings on record: higher = more signal.
The target of assay [18] is Torsin-1A (Homo sapiens) (UniProt O14656). Kind of assay: TOR1A wild-type binding on microarray – cell lysate, small-molecule microarray, lysate, 635/667 nm, primary screen (AID 1149). To be noted: COS7 hTOR1A-WT lysate, 635 nm fluorescence, higher = more signal.
Torsin-1A (Homo sapiens), sequence (O14656 whole entry, looked up): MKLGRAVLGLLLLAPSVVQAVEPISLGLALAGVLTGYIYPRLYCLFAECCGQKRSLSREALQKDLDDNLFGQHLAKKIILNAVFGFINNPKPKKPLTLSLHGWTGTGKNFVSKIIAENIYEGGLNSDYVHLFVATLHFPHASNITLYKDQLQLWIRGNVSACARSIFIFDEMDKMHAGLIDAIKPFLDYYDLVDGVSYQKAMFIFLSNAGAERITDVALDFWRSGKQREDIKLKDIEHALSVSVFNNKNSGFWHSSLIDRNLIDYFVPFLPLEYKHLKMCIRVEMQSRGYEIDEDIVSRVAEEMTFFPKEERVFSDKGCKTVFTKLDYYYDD
The target is the same in assay [19]. The assay is described as follows: torsin A mutant lysate binding on microarrays – cell lysate, small-molecule microarray, COS7 lysate, 635/667 nm fluorescence, primary screen (AID 1150).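 Note: score pools 667 nm emission and signal to noise measuring lysate protein binding.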 The settings on record: COS7 hTOR1A mutant lysate, 635 nm fluorescence, higher = more signal.
The test system of assay [20] is Sonic hedgehog protein (Shh). Kind of assay: Sonic hedgehog microarray binding compounds – biochemical, small-molecule microarray, 635/667 nm fluorescence, primary screen (AID 1151).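 Note: Shh protein binding to compounds spotted on small-molecule microarray slides; score combines spot fluorescence intensity with signal-to-noise across triplicate slides.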 To be noted: 635 nm fluorescence, higher = more signal.

The structures appear in SMILES notation. Active and inactive are the calls of the source. Unless noted, the rule behind the calls is not given here.

Luciferin 4-monooxygenase (Photinus pyralis), sequence (P08659 whole entry, looked up): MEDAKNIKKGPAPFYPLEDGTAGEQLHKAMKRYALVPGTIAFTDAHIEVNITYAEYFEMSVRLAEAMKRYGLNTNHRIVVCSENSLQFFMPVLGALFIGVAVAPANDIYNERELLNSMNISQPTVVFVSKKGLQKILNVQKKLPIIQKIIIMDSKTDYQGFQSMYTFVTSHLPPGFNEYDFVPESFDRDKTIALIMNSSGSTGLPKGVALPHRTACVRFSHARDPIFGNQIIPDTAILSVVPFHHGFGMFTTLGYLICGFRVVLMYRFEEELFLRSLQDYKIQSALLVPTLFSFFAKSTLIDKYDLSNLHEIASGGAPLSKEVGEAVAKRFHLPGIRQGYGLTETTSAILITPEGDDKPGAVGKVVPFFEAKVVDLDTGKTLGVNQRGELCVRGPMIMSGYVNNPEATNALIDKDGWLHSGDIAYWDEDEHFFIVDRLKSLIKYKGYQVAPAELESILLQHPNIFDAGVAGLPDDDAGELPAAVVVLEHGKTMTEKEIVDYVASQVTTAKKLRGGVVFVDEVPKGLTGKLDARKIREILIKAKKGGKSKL

As for `C=CCOC(=O)[C@@H]1[C@H]2C(=O)O[C@H](c3ccccc3)[C@H](c3ccccc3)N2[C@H](c2ccc(OCCOC(=O)[C@@H]3C[C@@H]4C(=O)NCC(=O)N4[C@@H]3c3cccc(OCCO)c3)cc2)[C@@]12C(=O)Nc1ccc(I)cc12`, the composite z-score in [1] came to 1.26; in [2], 1.17; in assay [3], 0.259; in [4], 0.615; in [5], 1.32; in [6], 1.31. Moreover, the composite z-score was 0.914 in assay [8]; 0.449 in assay [9]; 1.02 in [11]; -0.0506 in assay [16]; 0.458 in [17]; 1.56 in assay [18]. Moreover, the composite z-score in assay [19] amounted to 1.17; in assay [20] it was 2.1. The z-score in [7] was -1.21; in [10], -0.408 (inactive); in assay [12], 0.0025 (inactive); in [13] it was -0.0754 (inactive); in assay [14] it was -0.545 (inactive); in assay [15] it was -0.844 (inactive).
As to `CCOC(=O)C1=C[C@@H](CC)N(S(=O)(=O)c2ccc(C)cc2)[C@H]1c1ccccc1`, the composite z-score in [1] was 0.862; in assay [2], 1.21; in assay [3], 1.33; in assay [4], 0.928; in assay [5], 0.431; in assay [6], 0.261. In addition, the composite z-score in [8] came to 0.0048; in [9] it was 0.749; in assay [11], 0.214; in assay [16], 1.09; in assay [17], 0.226; in assay [18], 0.391. Further, the composite z-score in assay [19] is 0.637; in assay [20], 0.0552. Also, the z-score was 2.94 in assay [7]; 2.12 (inactive) in assay [10]; -3.47 (inactive) in assay [12]; -0.0903 (inactive) in assay [13]; 0.22 (inactive) in assay [14]; -0.55 (inactive) in assay [15].
Turning to `Cc1ccccc1C(O)C1C=CC2C(=O)N(C)C(=O)C2N1Nc1ccccc1` (stereo not given), the composite z-score in [1] is 1.23; in assay [2] it was 1.16; in [3], 0.175; in assay [4], 1.01; in assay [5] it was 0.459; in assay [6], -0.462. The composite z-score in assay [8] was -0.395; in assay [9], 1.38; in assay [11], 0.125; in [16], 1.69; in assay [17], 0.112; in [18] it was 0.0494. The values for the composite z-score in assay [19] and in assay [20] were 0.303 and -0.0269, respectively. Moreover, the z-score in assay [7] was 0.0888; in [10], 0.292 (inactive); in assay [12], 0.881 (inactive); in [13] it was 0.149 (inactive); in [14] it was -0.522 (inactive); in [15] it was -0.0967 (inactive).
With `C=C[C@H](COC(C)=O)N(Cc1ccc(OC(C)=O)c(OC)c1)S(=O)(=O)c1ccc(Br)cc1`, the composite z-score in assay [1] was 1.29; in assay [2], 1.12; in assay [3], -0.174; in assay [4], 0.59; in assay [5] it was 1.37; in [6], 1.75. In addition, the composite z-score in assay [8] is 1.02; in assay [9] it was 0.492; in [11], 0.714; in assay [16], 1.12; in [17] it was 0.0219; in [18], 1.85. For the same molecule, the composite z-score in assay [19] is 2.14; in [20], 1.75. In addition, the z-score in assay [7] was 1.15; in assay [10], 0.271 (inactive); in [12] it was -2.08 (inactive); in assay [13], -0.569 (inactive); in assay [14], 0.195 (inactive); in assay [15] it was -1.9 (inactive).
In the case of `COc1cc(C(O)C2C=CC3C(=O)N(c4ccccc4)C(=O)C3N2Nc2ccc(C#N)cc2)cc(OC)c1OC` (stereo not given), the composite z-score in assay [1] stood at 2.58; in assay [2], 1.31; in assay [3], 1.04; in assay [4], 1.11; in assay [5], 1.02; in assay [6], 0.0977. For the same molecule, the composite z-score is -0.0667 in assay [8]; 1.51 in [9]; 0.537 in [11]; 1.66 in assay [16]; 0.201 in assay [17]; 0.249 in [18]. Also, the results for the composite z-score in assay [19] and in assay [20] were 0.204 and 0.117, respectively. Besides, the z-score is 0.142 in assay [7]; 0.282 (inactive) in assay [10]; 0.616 (inactive) in assay [12]; -0.201 (inactive) in [13]; 0.426 (inactive) in assay [14]; 0.238 (inactive) in [15].

Values taken from PubChem BioAssay.
